Experimental data taken from the antibiotic and cytotoxicity screens of Wong et al. (2023).
Screen size: about 39,000 compounds; about 3,300 (8.5%) were called active. Many of the other results were omitted from the sample, so actives are more common in it than they were.

The molecules below were run on HepG2 (assay: cytotoxicity call (relative viability < 0.9)). Conditions: 10 µM.

Row | SMILES | cytotoxicity call
1 | C[C@@H]1CCCCO[C@H](CN(C)S(=O)(=O)c2ccc(Cl)cc2)[C@H](C)CN([C@@H](C)CO)C(=O)c2cc(NC(=O)CCC(F)(F)F)ccc2O1 | inactive
2 | Cc1cc(C(=O)Nc2cccc3c2O[C@H](CN(C)S(=O)(=O)c2cccs2)[C@@H](C)CN([C@H](C)CO)C3=O)n(C)n1 | inactive
3 | C[C@@H]1CCCCO[C@@H](CN(C)S(=O)(=O)c2ccc(F)cc2)[C@H](C)CN([C@H](C)CO)C(=O)c2cc(NC(=O)Nc3ccc(F)cc3)ccc2O1 | active
4 | CCCNC(=O)N1C[C@H](O)COC[C@H]2O[C@@H](CC(=O)N3CCN(C)CC3)CC[C@@H]21 | inactive
5 | C[C@@H]1CN([C@@H](C)CO)C(=O)Cc2cc(NS(=O)(=O)c3cn(C)cn3)ccc2O[C@@H]1CN(C)S(=O)(=O)c1ccc(Cl)cc1 | inactive
6 | C[C@@H]1CN([C@@H](C)CO)C(=O)c2cc(NC(=O)Nc3ccccc3)ccc2O[C@@H](C)CCCCO[C@H]1CN(C)Cc1ccc(C(F)(F)F)cc1 | inactive
7 | CC(C)NC(=O)N(C)C[C@@H]1OCCCC[C@@H](C)Oc2ccc(NC(=O)Nc3ccc(F)cc3)cc2C(=O)N([C@H](C)CO)C[C@H]1C | inactive
8 | C[C@@H]1CN([C@H](C)CO)C(=O)c2cccc(NC(=O)Nc3ccc(F)cc3)c2O[C@H]1CN(C)Cc1ccc(C(=O)Nc2ccccc2N)cc1 | inactive
9 | C[C@H]1CCCCO[C@@H](CN(C)C(=O)c2ccccc2)[C@@H](C)CN([C@@H](C)CO)C(=O)c2cc(NC(=O)C3CCCCC3)ccc2O1 | inactive
10 | C[C@@H]1CN([C@H](C)CO)C(=O)c2cc(C#C[C@@H](C)O)cnc2O[C@@H]1CN(C)C(=O)CN1CCOCC1 | inactive
11 | Cc1ccc(S(=O)(=O)Nc2ccc3c(c2)C(=O)N([C@H](C)CO)C[C@H](C)[C@@H](CN(C)Cc2ccc(Cl)c(Cl)c2)OCCCC[C@H](C)O3)cc1 | inactive
12 | C[C@H]1CN([C@@H](C)CO)C(=O)c2cccc(NC(=O)c3ccc(-c4nccs4)cc3)c2O[C@@H]1CN(C)Cc1ccc2c(c1)OCO2 | inactive
13 | C[C@@H]1CN([C@@H](C)CO)C(=O)c2cccc(NC(=O)c3ccc(-c4nccs4)cc3)c2O[C@H]1CN(C)C(=O)Nc1ccc(F)cc1 | inactive
14 | C[C@@H]1CCCCO[C@@H](CN(C)C(=O)Nc2cccc3ccccc23)[C@@H](C)CN([C@H](C)CO)C(=O)c2cc(NS(=O)(=O)c3ccccc3)ccc2O1 | inactive
15 | C[C@](N)(Cc1ccc(O)cc1)C(=O)O | inactive
16 | Cc1noc(C)c1NC(=O)N(C)C[C@@H]1OCCCC[C@H](C)Oc2ccc(NC(=O)c3ccccc3)cc2C(=O)N([C@@H](C)CO)C[C@@H]1C | inactive
17 | CO[C@H]1CN(C)C(=O)c2ccc(NC(=O)NC(C)C)cc2OC[C@@H](C)N(Cc2ccc(-c3ccccn3)cc2)C[C@H]1C | inactive
18 | C[C@@H]1CN([C@@H](C)CO)C(=O)c2cc(NC(=O)Cc3ccccc3)ccc2O[C@@H]1CN(C)S(=O)(=O)c1ccccc1 | inactive
19 | CC(C)NC(=O)Nc1ccc2c(c1)C(=O)N([C@H](C)CO)C[C@H](C)[C@H](CN(C)S(C)(=O)=O)OCCCC[C@H](C)O2 | inactive
20 | C[C@H]1CN([C@@H](C)CO)C(=O)c2cccc(NC(=O)c3nc4ccccc4s3)c2O[C@H]1CN(C)Cc1ccc(Oc2ccccc2)cc1 | active
21 | C[C@@H]1CCCCO[C@@H](CN(C)C(=O)Nc2ccc(C(F)(F)F)cc2)[C@@H](C)CN([C@H](C)CO)C(=O)c2cc(NS(=O)(=O)c3cccs3)ccc2O1 | inactive
22 | C[C@@H]1CN([C@@H](C)CO)C(=O)c2cc(NC(=O)Nc3ccc(C(F)(F)F)cc3)ccc2O[C@@H]1CN(C)Cc1ccc2c(c1)OCO2 | active
23 | Cc1noc(C)c1NC(=O)N(C)C[C@H]1OCCCC[C@@H](C)Oc2ccc(NC(=O)CCC(F)(F)F)cc2C(=O)N([C@H](C)CO)C[C@H]1C | inactive

Row | SMILES | cytotoxicity call
24 | C[C@@H]1CCCCO[C@H](CN(C)Cc2ccc3c(c2)OCO3)[C@@H](C)CN([C@@H](C)CO)C(=O)c2cc(NC(=O)C3CCCCC3)ccc2O1 | inactive
25 | CCOC(=O)c1c(C)cc(O)cc1O | inactive
26 | CCS(=O)(=O)N1CCC[C@]2(C(=O)NCC3CC3)CN(Cc3cnn(C)c3)C[C@H]2C1 | inactive
27 | COCC(=O)N1C[C@]2(CCN(CC2)C(=O)CN2CCOCC2)c2c([nH]c3cc(ccc23)OC)[C@@H]1CO | inactive
28 | Cc1noc(C)c1S(=O)(=O)Nc1ccc2c(c1)CC(=O)N([C@H](C)CO)C[C@@H](C)[C@@H](CN(C)S(=O)(=O)c1cccs1)O2 | inactive
29 | C[C@H]1CCCCO[C@H](CN(C)CC2CCCCC2)[C@@H](C)CN([C@@H](C)CO)C(=O)c2cc(NC(=O)Nc3ccc4c(c3)OCO4)ccc2O1 | active
30 | Cc1ccc(S(=O)(=O)N(C)C[C@H]2OCCCC[C@@H](C)Oc3ccc(NC(=O)Nc4ccc(F)cc4)cc3C(=O)N([C@@H](C)CO)C[C@H]2C)cc1 | active
31 | COCCOC(=O)N1C(=O)[C@@]2(c3cc(C#CCC(C(=O)OC)C(=O)OC)ccc31)[C@H](C(=O)N1CCCCCCC1)[C@H]1C(=O)O[C@H](c3ccccc3)[C@H](c3ccccc3)N1[C@@H]2c1ccc(OCCO)cc1 | inactive
32 | C[C@@H]1CCCCO[C@H](CN(C)S(=O)(=O)c2ccc(F)cc2)[C@@H](C)CN([C@H](C)CO)C(=O)c2cc(NC(=O)NC3CCCCC3)ccc2O1 | active
33 | C[C@H]1CN([C@@H](C)CO)C(=O)c2cc(NC(=O)Cn3cnnn3)ccc2O[C@H]1CN(C)Cc1ccc(C(=O)O)cc1 | inactive
34 | C[C@H]1CN([C@@H](C)CO)C(=O)Cc2cc(NC(=O)Nc3ccc(C(F)(F)F)cc3)ccc2O[C@@H]1CN(C)C(=O)NC1CCCCC1 | inactive
35 | C[C@@H]1CN([C@H](C)CO)C(=O)Cc2cc(NC(=O)Nc3ccc(C(F)(F)F)cc3)ccc2O[C@H]1CN(C)Cc1ccccc1 | active
36 | Cc1noc(C)c1S(=O)(=O)Nc1ccc2c(c1)C(=O)N([C@H](C)CO)C[C@@H](C)[C@H](CN(C)C(=O)Nc1ccc(F)cc1)OCCCC[C@@H](C)O2 | inactive
37 | C[C@@H]1CN([C@@H](C)CO)S(=O)(=O)c2ccc(Br)cc2O[C@H]1CN(C)CC1CCOCC1 | inactive
38 | C[C@@H]1CCCCO[C@@H](CN(C)Cc2ccc(C(F)(F)F)cc2)[C@H](C)CN([C@H](C)CO)C(=O)c2cc(NC(=O)NC3CCCCC3)ccc2O1 | active
39 | CN1C(=O)Cc2cc(NS(C)(=O)=O)ccc21 | inactive
40 | Cc1cc(C(=O)Nc2cccc3c2O[C@@H](CN(C)Cc2ccc4c(c2)OCO4)[C@@H](C)CN([C@@H](C)CO)C3=O)n(C)n1 | inactive
41 | O=C(O)Cn1nc2ccccc2n1 | inactive
42 | C[C@@H]1CN([C@H](C)CO)C(=O)Cc2cc(NS(=O)(=O)c3cn(C)cn3)ccc2O[C@H]1CN(C)Cc1ccc(C(=O)Nc2ccccc2N)cc1 | inactive
43 | COc1ccc(NC(=O)Nc2ccc3c(c2)C(=O)N([C@@H](C)CO)C[C@H](C)[C@H](CN(C)Cc2ccccc2)OCCCC[C@@H](C)O3)cc1 | inactive
44 | C[C@@H]1CCCCO[C@H](CN(C)Cc2ccc(C(=O)O)cc2)[C@@H](C)CN([C@@H](C)CO)C(=O)c2cc(NC(=O)Nc3ccccc3)ccc2O1 | inactive
45 | O=C(CN1CCOCC1)N[C@@H]1CC[C@H](CCNC(=O)Nc2cc(F)ccc2F)O[C@@H]1CO | inactive
46 | Cc1noc(C)c1NC(=O)N(C)C[C@@H]1OCCCC[C@H](C)Oc2ccc(NC(=O)Nc3ccc4c(c3)OCO4)cc2C(=O)N([C@H](C)CO)C[C@@H]1C | inactive
